{"source": "PubChem BioAssay (NCI)", "note": "The panel holds about 79,000 compounds, 15% with a hit somewhere; the sample as a whole holds those more often. Values without a mark were called inactive. Activity calls are given as the source filed them. No stated cut-off is given here; in the data, active means growth inhibition above about 70%; inactive means the rest.", "data": [{"assay": "NCI Yeast Anticancer Drug Screen. Data for the rad50 strain (AID 155);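 further: 0% = growth of vehicle-only cultures of the same strain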", "conditions": "S. cerevisiae rad50 strain growth inhibition; at 50.0 µM; active compounds read high", "procedure,_shortened": "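Cells are treated with compound, grown, and their growth is then scored against vehicle-only cultures of the same repair-deficient yeast strain.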", "values": [{"smiles": "Nc1cccc(OCC(O)CN2CCN(c3ccccc3)CC2)c1", "note": "(stereo not given)", "growth inhibition": "3.7%"}, {"smiles": "Clc1cc(Cl)c2ncccc2c1", "growth inhibition": "4.05%"}, {"smiles": "O=C(CSc1c2ccccc2nc2ccccc12)Nc1ccccc1-c1ccccc1NC(=O)CSc1c2ccccc2nc2ccccc12", "growth inhibition": "27.4%"}, {"smiles": "CCCCS(=O)(=O)c1ccc(Cl)cc1", "growth inhibition": "-2.65%"}, {"smiles": "Cc1ccccc1N=C(N)Nc1ccccc1C", "growth inhibition": "-25.5%"}, {"smiles": "C=Cc1ccccc1NC(C(=O)O)c1ccccc1", "note": "(stereo not given)", "growth inhibition": "18.8%"}, {"smiles": "CC(=O)Nc1c(C)ccc(C)c1C(=O)O", "growth inhibition": "3.65%"}, {"smiles": "CC1(C)CC(C)(OC(=O)c2ccccc2)N=N1", "note": "(stereo not given)", "growth inhibition": "14.6%"}, {"smiles": "CCOC(=O)c1ccc(C=O)cc1", "growth inhibition": "15.5%"}, {"smiles": "O=C(O)/C1=C/CCC(C(=O)O)CCC1", "note": "(stereo not given)", "growth inhibition": "-4.15%"}, {"smiles": "CC(=O)CCCC(CC(C)O)[Si](C)(C)C", "note": "(stereo not given)", "growth inhibition": "-43.6%"}, {"smiles": "O=C(Oc1c(Cl)cc([N+](=O)[O-])cc1[N+](=O)[O-])Sc1ccccc1", "growth inhibition": "99.4% (active)"}, {"smiles": "CC(=O)c1cccc(N)c1", "growth inhibition": "-26.9%"}, {"smiles": "CCC(=O)N1C(=O)C(C)C23c4ccccc4C(=O)N2CCCN13", "note": "(stereo not given)", "growth inhibition": "4.35%"}, {"smiles": "O=C(N/N=C\\c1c[nH]c2ccccc12)N/N=C/c1c[nH]c2ccccc12", "growth inhibition": "-4.05%"}, {"smiles": "Cc1ccc(NC(=O)OCC(COc2ccc(Cl)cc2Cl)OC(=O)Nc2ccc(C)cc2)cc1", "note": "(stereo not given)", "growth inhibition": "-27.8%"}, {"smiles": "[Cu+2].[Cu+2].c1ccc2c(c1)-c1nc-2nc2[n-]c(nc3nc(nc4[n-]c(n1)c1ccccc41)-c1ccccc1-3)c1cc3c4nc5nc(nc6[n-]c(nc7nc(nc([n-]4)c3cc21)-c1ccccc1-7)c1ccccc61)-c1ccccc1-5", "growth inhibition": "-1.75%"}, {"smiles": "Cc1cc2cccc(C)c2[nH]1", "growth inhibition": "-11.4%"}, {"smiles": "NCCCN=c1ccc2c3c1c(O)c1c(O)ccc(=O)c1c3[nH]n2CCNCCO", "growth inhibition": "89.1% (active)"}, {"smiles": "CC(=O)c1ccccc1NC(=O)C(=O)C(C(=O)c1ccc2ccccc2c1)C1OC(=O)c2ccccc21", "note": "(stereo not given)", "growth inhibition": "-3.15%"}, {"smiles": "CC(=O)OCC(=O)[C@@]1(O)CC[C@H]2[C@@H]3C[C@@H](C)[C@@]4(O)CC5(CC[C@]4(C)[C@H]3[C@@H](O)C[C@@]21C)OCC(C)(C)CO5", "growth inhibition": "0.35%"}, {"smiles": "CC(C)CC(NC(=O)C(O)C(N)Cc1ccccc1)C(=O)O", "note": "(stereo not given)", "growth inhibition": "56.5%"}, {"smiles": "CCCC(CN1CCCCC1)C(OC(=O)c1ccc(N)cc1)C(F)(F)F", "note": "(stereo not given)", "growth inhibition": "-14.2%"}, {"smiles": "O=C(COc1ccccc1[N+](=O)[O-])Nc1cccnc1", "growth inhibition": "-18.9%"}, {"smiles": "O=C1CCc2nc(=O)c3c4ccccc4ccc3n21", "growth inhibition": "3.95%"}, {"smiles": "CN(C)c1nc(=NCc2cccs2)ss1", "growth inhibition": "71.2% (active)"}, {"smiles": "CNC(=S)SC(=S)NC", "growth inhibition": "14.6%"}, {"smiles": "COc1cc(C)cc(O)c1C=O", "growth inhibition": "9.9%"}, {"smiles": "CCOC(=O)C1C(c2cc(OC)c(OC)c(OC)c2)c2cc3c(cc2OC1(C)OC)OCO3", "note": "(stereo not given)", "growth inhibition": "5.55%"}, {"smiles": "CCCCN1C(=O)C(=O)N(CCc2ccc(OC)c(OC)c2)C1=O", "growth inhibition": "28%"}, {"smiles": "O=C(C(Cl)=C(N1CCOCC1)N1CCOCC1)C(Cl)Cl", "growth inhibition": "-37.9%"}, {"smiles": "CNC(=O)OCc1nc(SC(C)C)n(C)c1COC(=O)NC", "growth inhibition": "-16%"}, {"smiles": "CC(=O)OC1C(=O)OCC23CCC(C)=CC2OC2CC(OC(=O)/C=C/C=C/C(=O)OCCC1C)C3(C)C21CO1", "note": "(stereo not given)", "growth inhibition": "-35.5%"}, {"smiles": "Cc1ccc(S(=O)(=O)N2CCN(S(=O)(=O)c3ccc(C)cc3)CCN(S(=O)(=O)c3ccc(C)cc3)Cc3cc(Br)c(Br)cc3CN(S(=O)(=O)c3ccc(C)cc3)CC2)cc1", "growth inhibition": "-24.1%"}, {"smiles": "CC(C)COC1=CC(=O)c2ccccc2C1=O", "growth inhibition": "16.4%"}, {"smiles": "C(=Nc1ccccc1-c1ccccc1N=Cc1ccccc1)c1ccccc1", "growth inhibition": "7.6%"}, {"smiles": "COc1c(O)c(O)c2c(c1O)C(=O)c1cc(C)cc(O)c1C2=O", "growth inhibition": "-16.3%"}, {"smiles": "COc1cc(NCCCCCCN(C)C)c2ncccc2c1", "growth inhibition": "-17.4%"}, {"smiles": "COc1cc2c(cc1OC)C1CCN3C(=O)CCC3[N+]1(C)CC2", "note": "(stereo not given)", "growth inhibition": "46.6%"}, {"smiles": "c1ccc(-c2ccc(-c3c(-c4ccccc4)ccc(-c4ccccc4)c3-c3ccccc3)cc2)cc1", "growth inhibition": "20.8%"}]}, {"assay": "NCI Yeast Anticancer Drug Screen. Data for the mec2-1 strain (AID 157)", "conditions": "S. cerevisiae mec2-1 strain, at 50.0 µM, active compounds read high", "procedure,_shortened": "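Yeast mec2-1 mutant treated with compound. Readout: growth inhibition vs vehicle controls.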", "values": [{"smiles": "Nc1cccc(OCC(O)CN2CCN(c3ccccc3)CC2)c1", "note": "(stereo not given)", "growth inhibition": "8.6%"}, {"smiles": "Clc1cc(Cl)c2ncccc2c1", "growth inhibition": "17.9%"}, {"smiles": "O=C(CSc1c2ccccc2nc2ccccc12)Nc1ccccc1-c1ccccc1NC(=O)CSc1c2ccccc2nc2ccccc12", "growth inhibition": "9.75%"}, {"smiles": "CCCCS(=O)(=O)c1ccc(Cl)cc1", "growth inhibition": "-13.9%"}, {"smiles": "Cc1ccccc1N=C(N)Nc1ccccc1C", "growth inhibition": "-29.9%"}, {"smiles": "C=Cc1ccccc1NC(C(=O)O)c1ccccc1", "note": "(stereo not given)", "growth inhibition": "-5.05%"}, {"smiles": "CC(=O)Nc1c(C)ccc(C)c1C(=O)O", "growth inhibition": "-0.7%"}, {"smiles": "CC1(C)CC(C)(OC(=O)c2ccccc2)N=N1", "note": "(stereo not given)", "growth inhibition": "-11.1%"}, {"smiles": "CCOC(=O)c1ccc(C=O)cc1", "growth inhibition": "-5.75%"}, {"smiles": "O=C(O)/C1=C/CCC(C(=O)O)CCC1", "note": "(stereo not given)", "growth inhibition": "-1.95%"}, {"smiles": "CC(=O)CCCC(CC(C)O)[Si](C)(C)C", "note": "(stereo not given)", "growth inhibition": "-19.4%"}, {"smiles": "O=C(Oc1c(Cl)cc([N+](=O)[O-])cc1[N+](=O)[O-])Sc1ccccc1", "growth inhibition": "99.7% (active)"}, {"smiles": "CC(=O)c1cccc(N)c1", "growth inhibition": "-5.75%"}, {"smiles": "CCC(=O)N1C(=O)C(C)C23c4ccccc4C(=O)N2CCCN13", "note": "(stereo not given)", "growth inhibition": "-13.1%"}, {"smiles": "O=C(N/N=C\\c1c[nH]c2ccccc12)N/N=C/c1c[nH]c2ccccc12", "growth inhibition": "-21.4%"}, {"smiles": "Cc1ccc(NC(=O)OCC(COc2ccc(Cl)cc2Cl)OC(=O)Nc2ccc(C)cc2)cc1", "note": "(stereo not given)", "growth inhibition": "-24.9%"}, {"smiles": "[Cu+2].[Cu+2].c1ccc2c(c1)-c1nc-2nc2[n-]c(nc3nc(nc4[n-]c(n1)c1ccccc41)-c1ccccc1-3)c1cc3c4nc5nc(nc6[n-]c(nc7nc(nc([n-]4)c3cc21)-c1ccccc1-7)c1ccccc61)-c1ccccc1-5", "growth inhibition": "-9.45%"}, {"smiles": "Cc1cc2cccc(C)c2[nH]1", "growth inhibition": "-4.75%"}, {"smiles": "NCCCN=c1ccc2c3c1c(O)c1c(O)ccc(=O)c1c3[nH]n2CCNCCO", "growth inhibition": "35.1%"}, {"smiles": "CC(=O)c1ccccc1NC(=O)C(=O)C(C(=O)c1ccc2ccccc2c1)C1OC(=O)c2ccccc21", "note": "(stereo not given)", "growth inhibition": "3.45%"}, {"smiles": "CC(=O)OCC(=O)[C@@]1(O)CC[C@H]2[C@@H]3C[C@@H](C)[C@@]4(O)CC5(CC[C@]4(C)[C@H]3[C@@H](O)C[C@@]21C)OCC(C)(C)CO5", "growth inhibition": "16.2%"}, {"smiles": "CC(C)CC(NC(=O)C(O)C(N)Cc1ccccc1)C(=O)O", "note": "(stereo not given)", "growth inhibition": "26.6%"}, {"smiles": "CCCC(CN1CCCCC1)C(OC(=O)c1ccc(N)cc1)C(F)(F)F", "note": "(stereo not given)", "growth inhibition": "-13.7%"}, {"smiles": "O=C(COc1ccccc1[N+](=O)[O-])Nc1cccnc1", "growth inhibition": "-10.8%"}, {"smiles": "O=C1CCc2nc(=O)c3c4ccccc4ccc3n21", "growth inhibition": "1.55%"}, {"smiles": "CN(C)c1nc(=NCc2cccs2)ss1", "growth inhibition": "46.3%"}, {"smiles": "CNC(=S)SC(=S)NC", "growth inhibition": "8.3%"}, {"smiles": "COc1cc(C)cc(O)c1C=O", "growth inhibition": "-9.95%"}, {"smiles": "CCOC(=O)C1C(c2cc(OC)c(OC)c(OC)c2)c2cc3c(cc2OC1(C)OC)OCO3", "note": "(stereo not given)", "growth inhibition": "5.4%"}, {"smiles": "CCCCN1C(=O)C(=O)N(CCc2ccc(OC)c(OC)c2)C1=O", "growth inhibition": "5.8%"}, {"smiles": "O=C(C(Cl)=C(N1CCOCC1)N1CCOCC1)C(Cl)Cl", "growth inhibition": "-18.4%"}, {"smiles": "CNC(=O)OCc1nc(SC(C)C)n(C)c1COC(=O)NC", "growth inhibition": "-10.3%"}, {"smiles": "CC(=O)OC1C(=O)OCC23CCC(C)=CC2OC2CC(OC(=O)/C=C/C=C/C(=O)OCCC1C)C3(C)C21CO1", "note": "(stereo not given)", "growth inhibition": "-4.45%"}, {"smiles": "Cc1ccc(S(=O)(=O)N2CCN(S(=O)(=O)c3ccc(C)cc3)CCN(S(=O)(=O)c3ccc(C)cc3)Cc3cc(Br)c(Br)cc3CN(S(=O)(=O)c3ccc(C)cc3)CC2)cc1", "growth inhibition": "-6.05%"}, {"smiles": "CC(C)COC1=CC(=O)c2ccccc2C1=O", "growth inhibition": "17.4%"}, {"smiles": "C(=Nc1ccccc1-c1ccccc1N=Cc1ccccc1)c1ccccc1", "growth inhibition": "7.3%"}, {"smiles": "COc1c(O)c(O)c2c(c1O)C(=O)c1cc(C)cc(O)c1C2=O", "growth inhibition": "-27%"}, {"smiles": "COc1cc(NCCCCCCN(C)C)c2ncccc2c1", "growth inhibition": "-21.2%"}, {"smiles": "COc1cc2c(cc1OC)C1CCN3C(=O)CCC3[N+]1(C)CC2", "note": "(stereo not given)", "growth inhibition": "-1.05%"}, {"smiles": "c1ccc(-c2ccc(-c3c(-c4ccccc4)ccc(-c4ccccc4)c3-c3ccccc3)cc2)cc1", "growth inhibition": "-0.7%"}]}]}
